A number with no mark means an inactive call.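 Rule for the calls: active = viability increase at or above a cutoff of the median across tested compounds plus 3 SD (cut at about 8.5% in these data, passing the limit was not always enough); inconclusive = some gains above the cutoff, reason not given; inactive = the rest.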
test: doxorubicin toxicity protection in MRP-1 cells – H69AR cells, CellTiter-Glo, duplicate, MRP-1 activator project, pilot screen (AID 807); conditions: H69AR viability with doxorubicin, CellTiter-Glo luminescence; at 10 µM; active compounds read high;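 note: compound pretreatment 18-22 h then 72 h combined with doxorubicin; 0% = doxorubicin alone and 100% = vehicle without doxorubicin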

Row | SMILES | viability increase
1 | Cc1oc(-c2cccs2)nc1CS(=O)CC(=O)NCCCN1CC(C)CC(C)C1 (stereo not given) | -1.75%
2 | Cc1nc(-c2ccc(S(=O)(=O)N3CCCCCC3)cc2)cs1 | -2.37%
3 | O=C(CN1CCN(Cc2ccccc2F)C1=O)NCCN1CCOCC1 | -0.58%
4 | O=C(NCCCN1CCc2ccccc2C1)C1CCN(c2nnc(-n3cccc3)s2)CC1 | -3.55%
5 | CCOC(=O)N1CCC(NC(=O)c2cc3c(C)nc4ccccc4c3o2)CC1 | -3.16%
6 | Cn1c(N)c(C(=O)COC(=O)Cc2ccsc2)c(=O)n(C)c1=O | -0.79%
7 | NC(=O)C1CCN(C(=O)C2CCN(S(=O)(=O)c3ccccc3)CC2)CC1 | -1.4%
8 | COc1ccc(OC)c2[nH]c(=O)c(CCNC(=O)c3cc4ccccc4o3)cc12 | 2.38%
9 | Cc1ccc2cc(-c3noc(C4CCCO4)n3)c(=O)[nH]c2c1 (stereo not given) | -0.44%
10 | CCCCCn1c(N2CCC(Cc3ccccc3)CC2)nc2c1c(=O)[nH]c(=O)n2C | -8.6%
11 | COC(=O)c1[nH]c2cc(OC)ccc2c1NC(=O)c1ccc2c(c1)OCO2 | -3.43%
12 | Cc1ccccc1NC(=O)c1ccc(S(=O)(=O)N(C)C)cc1 | 0.67%
13 | Cc1cccc(NC(=O)NCCN2C(=O)C3C4C=CC(C4)C3C2=O)c1 (stereo not given) | -1.25%
14 | COc1ccc(C2C=C(c3ccc(C)c(C)c3)Nc3ncnn32)c(OC)c1OC (stereo not given) | -4.29%
15 | COc1ccc(NC(=O)c2nc3nc(C)cc(C(F)F)n3n2)cc1OC | 2.09%
16 | O=C(CC1(O)C(=O)Nc2ccccc21)c1ccccc1 (stereo not given) | -3.28%
17 | CCOC(=O)N1CCN(C(=O)c2cc3cc(Br)ccc3oc2=O)CC1 | -3.3%
18 | COc1ccc(OC)c(C2CC(=O)N3CN(c4cccc(Cl)c4C)CSC3=C2C#N)c1 (stereo not given) | -5.48%
19 | Cc1ccc(-n2nnc3c(=O)n(CC(=O)NCc4ccco4)cnc32)cc1 | -4.35%
20 | CSC1=NCCN1C(=O)C(C)Oc1ccccc1 (stereo not given) | 1.74%

Row | SMILES | viability increase
21 | COc1ccc(OC)c(N(CC(=O)O)S(=O)(=O)c2ccc(OC)c(OC)c2)c1 | -0.41%
22 | CCC(=O)c1cc2c(cc1NC(=O)c1cccs1)OCCO2 | -6.83%
23 | CCn1c(C2CC(=O)N(c3ccc(C)c(C)c3)C2)nc2ccccc21 (stereo not given) | -3.09%
24 | C=COCCn1c(-c2nonc2N)nc2ccccc21 | -4.61%
25 | O=C(NC1CCCCC1)C(c1ccccc1)N1CCC2(CC1)OCCO2 (stereo not given) | -4.79%
26 | CCCCNc1cc(=O)n(C)c(=O)[nH]1 | -0.6%
27 | CC1Cn2c(nnc2-c2cccc(N)c2)S1 (stereo not given) | -1.3%
28 | Cc1nnc(NC(=O)CSc2nnc(Cc3cccn3C)n2-c2cccc(C(F)(F)F)c2)s1 | -3.3%
29 | CCc1c(C)nc(SCC(=O)Nc2ccc(Br)cc2)[nH]c1=O | 1.64%
30 | CCc1nnc(NC(=O)C2Cc3ccccc3C(=O)O2)s1 (stereo not given) | 1.66%
31 | CCOCCn1c(CN(Cc2ccccc2)Cc2ccccc2)nc2c1c(=O)n(C)c(=O)n2C | -2.62%
32 | COc1ccccc1-c1cc(N)n(S(=O)(=O)c2ccc(F)c(C)c2)n1 | -3.08%
33 | O=C(O)[C@@H](c1ccccc1)N1Cc2ccccc2C1=O | -0.32%
34 | O=C(NCc1cccs1)c1cnc2sccn2c1=O | 0.04%
35 | CC(C)(C)OC(=O)N1CCC(C(N)=O)CC1 | -0.33%
36 | Cc1ccc(C2CC(c3ccccc3C)n3nc(N)nc3N2)cc1 (stereo not given) | -0.57%
37 | COC(=O)C1CCN(C(c2ccc(OC)c(OC)c2)c2sc3nc(C)nn3c2O)CC1 (stereo not given) | 0.34%
38 | CCOc1ccc(Oc2nc(NCC(C)C)nc(OC)n2)nn1 | 0.16%
39 | OC(COc1ccc2ccccc2c1)CN1CCN(c2ccc(F)cc2)CC1 (stereo not given) | -4.36%
40 | Cc1ccc(O)c(NC(=O)CCC2CCCCC2)c1 | -3.63%
